Hits are enriched below; roughly 4.7% of the tested compounds scored in any of these assays.
D1 antagonist: Antagonist of Human D 1 Dopamine Receptor: qHTS. AID 504652, 2011. HEK293 TREx D1 cells, calcium flux, dopamine EC80; stronger effect = lower value. D(1A) dopamine receptor (Homo sapiens), P21728. 360,000 tested, 3.2% active. activity change, negative = inhibition, % at 10 µM; in the data active = activity change below about -30%; note: % is set by controls: 0 for no effect and ±100 for the full control effect
Target sequence (P21728 whole entry, looked up): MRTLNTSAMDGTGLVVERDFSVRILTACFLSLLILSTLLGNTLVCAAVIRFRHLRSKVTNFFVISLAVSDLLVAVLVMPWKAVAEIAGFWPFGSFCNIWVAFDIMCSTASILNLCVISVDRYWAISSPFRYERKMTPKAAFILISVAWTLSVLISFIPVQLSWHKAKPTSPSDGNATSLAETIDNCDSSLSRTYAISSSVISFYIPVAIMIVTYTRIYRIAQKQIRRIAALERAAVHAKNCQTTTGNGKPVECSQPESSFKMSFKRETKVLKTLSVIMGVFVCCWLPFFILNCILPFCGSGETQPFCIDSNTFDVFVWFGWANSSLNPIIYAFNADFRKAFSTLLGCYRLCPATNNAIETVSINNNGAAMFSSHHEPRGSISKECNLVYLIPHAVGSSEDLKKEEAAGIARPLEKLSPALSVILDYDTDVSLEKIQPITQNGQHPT
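Cells carrying a force-coupled, tetracycline-inducible human D1 receptor report calcium flux. Each well gets a 10 s baseline, compound with 180 s monitoring, then an EC80 dopamine stimulus with a second 180 s kinetic read.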
D1 ag: Allosteric Agonists of the Human D1 Dopamine Receptor: qHTS; HEK293 T-REx D1 cells, calcium flux, agonist mode; activation, % at 2 µM; 360,000 tested, 1% active; note: 0% is about no effect
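Tetracycline-induced HEK293 TREx D1 cells, force-coupled to calcium signalling, were dye-loaded with a no-wash calcium kit. Compound was pin-added after a 10 s baseline. Fluorescence was read kinetically at 1 cycle/s for 180 s, with calcium rises flagged as agonism.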
TRHR agonist: qHTS for Small Molecule Agonists and Allosteric Enhancers of Human TRH Receptor: Primary Screen for Agonists; TRHR cells, calcium flux fluo-8, FDSS agonist mode; Thyrotropin-releasing hormone receptor (Homo sapiens), P34981; activation, % at 2 µM; 360,000 tested, 0.18% active; note: 0% is about no effect
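Agonist-mode FDSS calcium read (Ex 480/Em 530, 1 s cycles) in 1536-well TRHR cells with fluo-8 dye, after 10-cycle baseline and 23 nL compound addition; TRH at EC20 (10 nM final) added afterwards for the enhancer phase.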
TRHR PAM: qHTS for Small Molecule Agonists and Allosteric Enhancers of Human TRH Receptor: Primary Screen for Enhancers; 360,000 tested, 0.66% active; enhancement, % at 2 µM; TRHR cells, fluo-8 calcium fluorescence, EC20 TRH enhancement; AID 493056, 2011; in the data active = enhancement above about 30%; note: 0% is about no effect
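TRHR-expressing cells loaded with fluo-8 calcium dye were read kinetically (ex 480/em 530) during compound addition, then stimulated with an EC20 of TRH (10 nM final). Enhancement of the Gq-mediated intracellular calcium response was scored.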
D1 PAM: Potentiators of Human D1 Dopamine Receptor: qHTS. D(1A) dopamine receptor (Homo sapiens), P21728. HEK293 TREx D1 cells, calcium flux, dopamine EC20 potentiation. potentiation, % at 10 µM. 360,000 tested, 0.036% active. AID 504651, 2011; in the data active = potentiation above about 30%; note: 0% is about no effect
* = called active by the depositor; ! = a repeat was not active. Cut-off read from the data, not from the text of the source, unless noted: active = activation above about 30%; inactive = the rest.

What do the screens show for `CC(C)CC1NC(=O)N(CC(=O)NC2CCCc3ccccc32)C1=O` (stereo unspecified)?
D1 antagonist: -36.3*; D1 ag: -0.1; TRHR agonist: -0.1; TRHR PAM: -6.1; D1 PAM: -2.4

What do the screens show for `Cc1ncoc1C(=O)N1CCCC(C(=O)c2cccc3ccccc23)C1` (stereo unspecified)?
D1 antagonist: -0.7; D1 ag: -0.7; TRHR agonist: -0.9; TRHR PAM: -1.3; D1 PAM: -0.8

Results for CCC(C)c1ccccc1NC(=O)c1[nH]c(C)c(C(C)=O)c1C (stereo unspecified) ?
D1 antagonist: 5.7; D1 ag: 4.9; TRHR agonist: 0.5; TRHR PAM: -8.1; D1 PAM: -0.2

How did COc1cc2c(cc1OC)C(COc1ccccc1OC)N(C(C)=O)CC2 (stereo unspecified) do in these assays?
D1 antagonist: -48.5*; D1 ag: 2.7; TRHR agonist: 0.6; TRHR PAM: -1.1; D1 PAM: -5.1

Results for CCOC(=O)CSc1nc2c(sc(=S)n2-c2ccccc2)c(=O)[nH]1 ?
D1 antagonist: -9.9; D1 ag: 0.6; TRHR agonist: -1.0; TRHR PAM: -3.1; D1 PAM: -4.4

How did COC(=O)c1ccccc1NC(=O)NC1CCCCC1 do in these assays?
D1 antagonist: -44.2*; D1 ag: 4.8; TRHR agonist: -0.1; TRHR PAM: 1.1; D1 PAM: -5.1

What do the screens show for `COc1ccccc1-c1nc(-c2ccc(Br)o2)no1`?
D1 antagonist: -34.8*!; D1 ag: 4.2; TRHR agonist: 0.8; TRHR PAM: 23.5; D1 PAM: 0.9

How did O=C(Nc1ccnn1C1CCN(C(=O)c2ccc(F)cc2)CC1)C1CCOC1 (stereo unspecified) do in these assays?
D1 antagonist: 5.2; D1 ag: 1.9; TRHR agonist: 1.2; TRHR PAM: -3.2; D1 PAM: -1.1

Results for O=C(Nc1ccc(OC(F)F)c(Cl)c1)Nc1ccc2c(c1)OCO2 ?
D1 antagonist: -35.9*; D1 ag: 17.2; TRHR agonist: 2.0; TRHR PAM: -3.6; D1 PAM: -8.7

What do the screens show for `CCCN1C(=O)CC(c2ccco2)Sc2ccccc21` (stereo unspecified)?
D1 antagonist: -18.0; D1 ag: 0.5; TRHR agonist: 0.1; TRHR PAM: -1.9; D1 PAM: -11.3

How did O=C(NCC(c1ccco1)S(=O)(=O)c1ccc(Cl)cc1)c1ccc(C(F)(F)F)cc1 (stereo unspecified) do in these assays?
D1 ag: 6.8; TRHR agonist: 0.6; TRHR PAM: -6.6; D1 PAM: -1.9

How did CC1Oc2ccccc2N(CC(=O)NCCN2CCOCC2)C1=O (stereo unspecified) do in these assays?
D1 antagonist: -67.4*; D1 ag: 2.6; TRHR agonist: 0.8; TRHR PAM: 1.5; D1 PAM: -11.3

How did CC(/C=C/c1ccccc1)=N\NC(=O)c1cc(C)nc2ccccc12 do in these assays?
D1 antagonist: -36.0*; D1 ag: 1.9; TRHR agonist: -0.5; TRHR PAM: 5.8; D1 PAM: -7.8

What do the screens show for `CCOC(=O)C1=CC[C@]2(C)c3c(c4ccccc4n3C)C(=O)C1N2C`?
D1 antagonist: -45.2*; D1 ag: 2.3; TRHR agonist: -0.5; TRHR PAM: -6.4; D1 PAM: -7.7

How did COc1ccc(CCNC(=O)c2csc3c2CCCC3)cc1OC do in these assays?
D1 antagonist: 1.0; D1 ag: 3.6; TRHR agonist: -0.7; TRHR PAM: 4.3; D1 PAM: -0.3

Results for CCOc1ccc(C(=O)Nc2cccc(OCc3cc(=O)n4ccccc4n3)c2)cc1 ?
D1 antagonist: -17.3; D1 ag: -2.1; TRHR agonist: -0.6; TRHR PAM: -7.5; D1 PAM: -3.0

What do the screens show for `COc1ccc(N2CCN(C(=O)Cc3ccc(OC)c(OC)c3)CC2)cc1`?
D1 antagonist: 16.9; D1 ag: 17.6; TRHR agonist: -0.5; TRHR PAM: 8.0; D1 PAM: 4.8

How did CCOc1ccc(-n2nc(CO)c(C(=O)NCc3cccs3)n2)cc1 do in these assays?
D1 antagonist: 8.8; D1 ag: 0.8; TRHR agonist: -1.6; TRHR PAM: -7.6; D1 PAM: -0.2

Results for O=S(=O)(Cc1ccccc1)N1CCN(C/C=C/c2ccccc2)CC1 ?
D1 antagonist: -32.9*; D1 ag: 47.4*; TRHR agonist: -1.6; TRHR PAM: 1.3; D1 PAM: -12.3

Results for CCOC(=O)c1cc(C)sc1NC(=O)CN1CCN(C(=O)c2ccco2)CC1 ?
D1 antagonist: 2.0; D1 ag: 1.4; TRHR agonist: 1.1; TRHR PAM: 8.3; D1 PAM: 12.4

How did COCCn1c(-c2ccc(Br)cc2)nc2oc3cc(OC)ccc3c(=O)c2c1=O do in these assays?
D1 antagonist: -44.6*; D1 ag: -0.3; TRHR agonist: -2.3; TRHR PAM: -4.3; D1 PAM: 0.2

Results for CCOC(=O)Cc1csc(NC(=O)CN2CCOCC2)n1 ?
D1 antagonist: 20.5; D1 ag: 2.8; TRHR agonist: -0.1; TRHR PAM: -5.1; D1 PAM: -15.1

How did CCCOC(=O)CSc1nc(N)c(C#N)c(CC)c1C#N do in these assays?
D1 antagonist: -40.3*; D1 ag: 3.7; TRHR agonist: 0.1; TRHR PAM: -11.4; D1 PAM: -5.4

Results for O=C(CCC(=O)N1CCOCC1)NCc1cccc(C(F)(F)F)c1 ?
D1 antagonist: -18.9; D1 ag: 0.8; TRHR agonist: 0.8; TRHR PAM: 8.2; D1 PAM: -4.8

Results for Cc1ccc2cc(C#N)c(N3CCCN(C(=O)c4cnccn4)CC3)nc2c1 ?
D1 antagonist: -9.7; D1 ag: 0.2; TRHR agonist: -0.1; TRHR PAM: 11.4; D1 PAM: 0.1

What do the screens show for `O=C1NC(=O)C(c2ccccc2[N+](=O)[O-])=C1Nc1ccc(O)c(Cl)c1`?
D1 antagonist: -37.8*; D1 ag: 1.2; TRHR agonist: 0.8; TRHR PAM: -1.1; D1 PAM: -10.4

What do the screens show for `CCc1ccccc1NS(=O)(=O)c1ccc2c(c1)CC(=O)N2`?
D1 antagonist: -3.7; D1 ag: 2.7; TRHR agonist: -1.3; TRHR PAM: 3.9; D1 PAM: 1.6

How did Cc1ccc2oc(C(=O)Nc3cccc(-c4nc5ccccc5s4)c3)c(C)c2c1 do in these assays?
D1 antagonist: -8.6; D1 ag: 4.5; TRHR agonist: -1.3; TRHR PAM: 22.2; D1 PAM: 1.5
